Measured values published in PubChem BioAssay (NCI).
The panel holds about 83,000 compounds, 20% with a hit somewhere; the sample as a whole holds those more often.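 Interpretation: 100, growth as untreated; towards 0, rising growth inhibition; 0, no net growth; 0 to -100, cell death. Compounds scoring below 10 were considered active.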 Unmarked numbers belong to inactive results. Calls of active or inactive are those of the source.

tested on: HL-60(TB) leukemia; test: NCI-60 one-dose screen, 48 h (100 = growth as untreated, 0 = no growth, -100 = all killed); conditions: 10 µM unless noted

Structure (SMILES) | growth
O=C(/C(=C/c1ccc([N+](=O)[O-])cc1)SCc1ccc(Cl)cc1)c1ccc(F)cc1 | 59.5%
CCOc1ccc2nc3ccc(Cl)cc3nc2c1 | 63.7%
C=C1C(=O)O[C@H]2[C@H]1CC/C(COC(=O)CSCCSCC(=O)OC/C1=C/CC[C@@]3(C)O[C@H]3[C@H]3OC(=O)C(=C)[C@@H]3CC1)=C\CC[C@@]1(C)O[C@@H]21 | -58.8% (active)
